Only some compounds are listed: those with a hit (about 11% of all), similar ones and a draw of the others.
IMPase inh = IMPase inhibition in cells; inhibition (IP1 accumulation), % at 46.1 µM; P97697; CHO-M1 cells, IP1 accumulation, HTRF TR-FRET ratio; 120,000 tested, under 10 active; AID 901; active means well fitted curve in the direction sought with a large enough effect in the signal ratio, not every such curve was filed as active; inconclusive means small, poorly fitted or top-dose-only effect, or a change in a side signal; inactive means no such curve, though single readings can be large or run the other way; the % refers to the signal ratio;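 further: cells stimulated with carbachol in lithium chloride buffer; higher means more IMPase inhibition seen as more IP1 and lower FRET ratio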
Target sequence (P97697 whole entry, looked up): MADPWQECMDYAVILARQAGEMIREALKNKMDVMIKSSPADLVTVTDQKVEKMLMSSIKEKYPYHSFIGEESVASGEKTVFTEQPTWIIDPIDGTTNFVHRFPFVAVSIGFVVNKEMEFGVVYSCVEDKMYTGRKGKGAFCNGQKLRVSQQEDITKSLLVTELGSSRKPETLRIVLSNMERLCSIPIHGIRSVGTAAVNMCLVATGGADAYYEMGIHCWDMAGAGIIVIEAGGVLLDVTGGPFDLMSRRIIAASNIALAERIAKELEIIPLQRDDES
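CHO-M1, 2000 cells/well, cultured 16–30 h; cpd up to 46 uM; carbachol (50 uM solution, stimulation buffer w/ 50 mM LiCl, pH 7.4), 30 min 37C; IP-One TR-FRET, 10 min RT; Ex 320/Em 665, 620; Hill-fit AC50.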
PNC assembly inh = perinucleolar compartment assembly inhibition; activity change (PNC), negative = inhibition, % at 10 µM; hit rate 3.1% among 140,000; PC3M PTB-GFP, PNC prevalence imaging, 16 h; active compounds read low;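 active means readout at or below -70, meaning at least 70% loss of cells showing the perinucleolar compartment, a nuclear body marking cancer cells; inconclusive means readout between -30 and a set limit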
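Read-out is percentage of cells bearing a perinucleolar compartment, from automated 20x imaging of fixed, Hoechst-stained PC3M PTB-GFP cells. Cells were seeded 4 h, then exposed 16 h to compound (23 nl of library stock) in duplicate plates.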
ALDH1A1 inh = blocks purified human ALDH1A1 activity; Purified ALDH1A1, NADH fluorescence, propionaldehyde substrate; hit rate 7.3% among 220,000; Potency, µM (top dose mostly 75.3 µM), actives largely listed as inhibitors; AID 1030; P00352
Target sequence (P00352 whole entry, looked up): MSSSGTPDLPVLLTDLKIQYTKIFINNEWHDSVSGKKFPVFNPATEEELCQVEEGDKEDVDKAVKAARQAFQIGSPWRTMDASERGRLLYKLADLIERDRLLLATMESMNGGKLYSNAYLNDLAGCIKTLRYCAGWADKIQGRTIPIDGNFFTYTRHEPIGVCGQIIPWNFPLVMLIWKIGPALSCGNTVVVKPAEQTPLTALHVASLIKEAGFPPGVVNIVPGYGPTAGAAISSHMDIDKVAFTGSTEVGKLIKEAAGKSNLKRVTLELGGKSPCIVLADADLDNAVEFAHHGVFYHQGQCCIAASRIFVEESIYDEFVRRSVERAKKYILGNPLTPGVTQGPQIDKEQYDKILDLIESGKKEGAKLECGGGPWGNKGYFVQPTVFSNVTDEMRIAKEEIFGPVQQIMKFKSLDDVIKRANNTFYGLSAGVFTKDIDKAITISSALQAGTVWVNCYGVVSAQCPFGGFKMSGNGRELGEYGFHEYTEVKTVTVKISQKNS
IMPase Li cell = membrane-permeable IMPase blocker, potentiated with lithium; CHO-M1 cells, IP1 TR-FRET (IP-One), carbachol + lithium; Potency, µM (highest dose often 59.4 µM), usual class: inhibitors; hit rate 0.35% among 210,000; active means well fitted curve in the direction sought with a large enough effect; inconclusive means small, poorly fitted or top-dose-only effect, or another doubt; inactive means no such curve, though single readings can be large; an effect the other way counts as inactive or inconclusive;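 further: IP1 builds up when IMPase is blocked and the TR-FRET signal falls; nearly all actives have a fitted effect of over 50% in size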
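CHO cells stably expressing M1 receptor (2000/well, cultured 16–30 h) treated 30 min at 37C with compound plus low lithium. Cytosolic IP1 by TR-FRET (665/620 ratio and 620 channel) after 10 min lysis; AC50 by Hill fit.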
HPGD block = HPGD (human) dehydrogenase inhibition. P15428. purified HPGD, NADH fluorescence kinetic, PGE2 substrate. Potency, µM, hits mostly inhibitors. hit rate 4.3% among 150,000
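NADH formation kinetics: reaction with 30 uM PGE2 and 1 mM NAD+ (final), 20 nM enzyme, Tris-HCl pH 8 with Tween 20, after 15 min compound preincubation at room temperature. Fluorescence change, last versus first of five reads.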
NPSR antagonist = neuropeptide S receptor (human) antagonism, cAMP; Q6W5P4; CHO-NPSR cells, cAMP TR-FRET, antagonist mode; Potency, µM (highest dose often 38.3 µM), actives largely listed as inhibitors; hit rate 1% among 220,000; AID 1461; active means well fitted curve in the direction sought with a large enough effect; inconclusive means small, poorly fitted or top-dose-only effect, or another doubt; inactive means no such curve, though single readings can be large; an effect the other way counts as inactive or inconclusive; further: nearly all actives have a fitted effect of over 50% in size
Numbers stand for hits; 0 = inactive; ? = inconclusive; - = no result shown; [ ] = another dose, or the depositor's remark. Unless noted, the call rests on the fitted dose curve; in most records, active means well fitted inhibition curve with a large enough effect (not every such curve was filed as active); inconclusive means small, poorly fitted or top-dose-only effect, or another doubt; inactive means no such curve, though single readings can be large or run the other way.

SMILES	IMPase inh	PNC assembly inh	ALDH1A1 inh	IMPase Li cell	HPGD block	NPSR antagonist
CCc1c(C(=O)NC2CCCC2)csc1C	0	-99.4	0	0	14.1µM	0
CCOC(=O)c1sc2nc(CC(=O)OC)nc(NCCN3CCOCC3)c2c1C	0	?	?	0	0	0
COC(=O)Cc1ccc(NC(=S)N2CCN(c3ccc(F)cc3)CC2)cc1	0	-95.7	0	0	0	0
CCOC(=O)/C(=N\Nc1ccccc1)P(=O)(c1ccccc1)c1ccccc1	-	-	-	-	-	10µM
COc1ccc(C2Nc3ccccc3C(=O)N2c2ccc(C)cc2)cc1Cn1nnc2ccccc21 (centres undefined)	0	?	0	-	-	?
CC(=O)C1=C(O)C(=O)N(C2CCCCC2)C1c1ccccc1 (centres undefined)	?	0	22µM	0	0	0
O=C(Cn1nnc(-c2ccccc2-n2cnnn2)n1)c1ccccc1	0	?	13µM	0	0	0
Clc1nssc1=Nc1ccccc1	-	-	1.6µM	0	-	0
CCN(CC(=O)NC1CCCCC1)S(=O)(=O)c1ccc(Cl)cc1	0[1.84 µM]	0	0	0	0	0
COc1ccc2[nH]cc(CCn3ccc(O)c(C/C=C/c4ccccc4)c3=O)c2c1	-	-	14µM	0	-	0
O=C(c1ccc(N2C(=O)C3CC=C(Cl)CC3C2=O)cc1)N1CCOCC1 (centres undefined)	-	-	0	0	-	0
Cc1ccc(C(=O)NCC(=O)OCC(=O)Nc2ccccc2C#N)s1	-	-	0	0	-	0
Cc1ccc(N=Cc2c(C)[nH]n(-c3nc4ccccc4[nH]3)c2=O)cc1	-	-81.5	0	0	0	0
C[N+](C)(C)CCCN(Cc1ccc2c(c1)OCO2)C(=O)NC1CCCCC1	-	-	-	-	-	0
O=C(O)CNC(=O)c1nc(-c2ccccc2)n(-c2ccccc2)n1	-	?	?	0	0	0
COc1ccc(C(=O)NC(=S)NNC(=O)c2cnccn2)cc1	0	0	18µM	0	?	0
Cc1nn(C)c(Oc2ccccc2)c1CCNC(=O)C(C)(C)C	-	-	0	0	-	0
Cc1ccc(-n2c(O)c(C=Nc3ccccc3-c3n[nH]c(=S)[nH]c3=O)c3ccccc3c2=O)c(C)c1	-	-	17.8µM	0	-	0
O=C(CSc1ccc(F)cc1)N1CCN(S(=O)(=O)c2ccccc2)CC1	-	-	2.82µM	0	-	0
O=C(C1=C(O)C(=O)N(CCCN2CCOCC2)C1c1ccncc1)c1cc2ccccc2o1 (centres undefined)	0	0	14µM	0	0	0
Cc1ccc(S(=O)(=O)Oc2ccc(/C=C3/N=C(c4ccccc4)OC3=O)cc2)cc1	-	0	8.9µM	0	0	0
Cc1cccc(C(=O)NC(=S)Nc2ccccc2C(F)(F)F)c1	-	0	18µM	0	0	?
O=C(CCCN1C(=O)c2cccc3cccc(c23)C1=O)N1CCN(c2ncccn2)CC1	-	-	28µM	0	-	0
Cc1sc2nc(COC(=O)CNC(=O)c3ccc(C(C)(C)C)cc3)[nH]c(=O)c2c1C	-	0	8.9µM	0	0	0
COc1ccc(/C=N/Nc2nccnc2Cl)c(OC)c1	-	-	0	0	-	0
SMILES	IMPase inh	PNC assembly inh	ALDH1A1 inh	IMPase Li cell	HPGD block	NPSR antagonist
COc1ccc(Oc2ncnc3c2ncn3Cc2ccccc2)cc1	0	0	0	0	8.91µM	0
Cc1ccc(NC(=O)c2ccc(Br)o2)cc1S(=O)(=O)N(C)C	-	-	14.1µM	0	-	0
CCOC(=O)CCCSc1nc2sc3c(c2c(=O)[nH]1)CCC3	0	0	0	0	3.55µM	0
C=CCn1c(SC2CCOC2=O)nc2sc(C)c(C)c2c1=O (centres undefined)	0	-80.4	0	0	0	0
CCC(C)NC(=O)COC(=O)c1csc2c1CCCC2 (centres undefined)	0	0	0	0	25µM	0
O=C(OC[C@@H]1O[C@@](O)(COC(=O)c2cccnc2)[C@H](OC(=O)c2cccnc2)[C@H]1OC(=O)c1cccnc1)c1cccnc1	-	-	0	0	0	-
O=c1cc(O)n(-c2ccc(F)cc2)c(=S)[nH]1	0	0	0	0	28µM	0
COc1ccccc1NC(=O)CSc1nc2ccccc2n1C(C)=O	0	0	0	0	16µM	0
COc1ccc(N)c2c1C(=O)c1ccccc1C2=O	-	0	?	0	0	12.6µM
CN(C)C(=S)Nc1ccc([N+](=O)[O-])cc1	-	0	?	0	0	0
Cc1ccc(S(=O)(=O)N2CCN(S(=O)(=O)N3CCCCC3)CC2)c(C)c1	0	0	0	0	0	0
Cc1ccc(NC(=O)CCl)c(C)c1	-	-	0.282µM	0	-	0
Cc1cc(O)ccc1Nc1nc(-c2sc(N)nc2C)cs1	0	0	8.9µM	0	16µM	0
CCOc1ccc(C(CC(=O)O)NC(=O)c2cccs2)cc1OC (centres undefined)	-	-	0	0	-	0
COc1ccccc1CN(C)C(=O)C1COc2ccccc2O1 (centres undefined)	0	?	0	0	7.08µM	0
Fc1ccccc1OCCSc1nnnn1-c1ccccc1	0	?	1.9µM	0	16µM	0
COc1ccc(C2=NN(CN3C(=O)C(=O)c4ccccc43)C(c3ccc(Br)cc3)C2)cc1 (centres undefined)	0	0	0.28µM	0	0	0
COc1ccc(OC)c(C(c2nnnn2C2CCCC2)N2CCN(c3ccccc3)CC2)c1 (centres undefined)	0	0	?	0	0	?
FC(F)(F)c1ccccc1NC(=S)Nc1cccc2cnccc12	-	-	25µM	0	-	0
O=C(CSc1nnc(SCc2ccc(Cl)cc2)s1)N1CCN(C(=O)c2ccco2)CC1	0	0	0	0	0	0
O=C(c1cccs1)N1CCN(Cc2ccccn2)CC1	-	-	15µM	0	-	0
O=C(O)[C@H](Cc1ccccc1)N1C(=O)c2ccccc2C1=O	-	-	?	0	0	-
CSc1nc(N(C)NC(=O)c2ccc(Cl)cc2)c2ccccc2n1	0	-97	0	0	0	?
O=C(O)[C@H]1CN(C/C=C/P(=O)(O)O)CCN1	-	-	0	0	0	-
O=C(Cc1cccs1)N1CCN(c2ccc(F)cc2)CC1	0	0	0	0	0	0
SMILES	IMPase inh	PNC assembly inh	ALDH1A1 inh	IMPase Li cell	HPGD block	NPSR antagonist
CCOc1ccc(C2/C(=C(\O)c3ccc(OC)c(OC)c3)C(=O)C(=O)N2c2cc(C)on2)cc1OC (centres undefined)	0	0	0	0	0	0
COc1ccc(-n2c(Cc3cccn3C)nnc2SCC(=O)Nc2ccc3c(c2)OCO3)cc1	0	0	14µM	0	0	0
Oc1ccc(NCc2ccccc2OCc2ccc(Cl)cc2)cc1	0	-	-	-	-	-
O=C(Cc1ccccc1)Nc1sc2c(c1C(=O)Nc1cccc(Cl)c1)CCCCC2	0	-	-	-	-	-
CCOc1cc(C2CC(=O)N3CN(C4CCCCC4)CSC3=C2C#N)ccc1O (centres undefined)	0	?	6.31µM	?	25.1µM	0
O=C1C(Cl)=C(Nc2ccccc2)C(=O)c2ccccc21	-	0	0	0	0	?
O=C(NCC1CCCO1)c1ccc(NS(=O)(=O)c2cccc([N+](=O)[O-])c2)cc1 (centres undefined)	-	-	0	0	-	0
Cc1cccc(OCC(=O)NNC(=O)c2cc3ccccc3oc2=O)c1	0	0	?	0	0	0
O=C(NCc1nnc(SCC(=O)N2CCCC2)o1)c1c(F)cccc1Cl	0	0	0	0	0	0

High-throughput results (PubChem)
